# Source: PubChem BioAssay (National Center for Advancing Translational Sciences (NCATS))
# FBPA Giardia inh – blocks Giardia fructose-bisphosphate aldolase activity | purified Giardia FBPA | Potency, µM (top dose mostly 59.6 µM), for inactives: at the highest dose activity, negative = inhibition, hits mostly inhibitors | actives 0.71% (n = 290,000) | AID 2451; also: potency is read from the fitted curve at half-maximal effect; % is scaled to controls: 0 for no effect and ±100 for the full control effect; nearly all actives have a fitted effect of over 55% in size
# Target sequence (A8B2U2 whole entry, looked up): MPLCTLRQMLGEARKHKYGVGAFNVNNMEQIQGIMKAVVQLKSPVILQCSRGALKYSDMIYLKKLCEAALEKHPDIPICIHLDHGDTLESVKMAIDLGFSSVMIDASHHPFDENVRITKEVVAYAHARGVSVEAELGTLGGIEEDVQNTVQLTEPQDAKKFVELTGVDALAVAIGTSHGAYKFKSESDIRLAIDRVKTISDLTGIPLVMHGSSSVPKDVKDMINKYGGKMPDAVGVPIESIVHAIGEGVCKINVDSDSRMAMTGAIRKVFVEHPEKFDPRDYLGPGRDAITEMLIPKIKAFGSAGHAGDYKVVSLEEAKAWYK
#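 Giardia FBPA (40 nM reagent) was preincubated 10 min at RT with compound (up to 57.5 uM final), then substrate plus GAPDH/TPI/NAD/arsenate coupling system with diaphorase/resazurin was added; resorufin fluorescence (525/598 nm) was read after 20 min.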
# RE007 growth inh – less growth of the S. pombe RE007 Vpr strain; S. pombe RE007 Vpr strain, BacTiter-Glo ATP luminescence, 24 h; Potency, µM (series often up to 92.2 µM), for inactives: at the highest dose activity change, negative = less growth, actives largely listed as inhibitors; actives 0.21% (n = 360,000); active = well fitted falling curve with a large enough effect; inconclusive = small, poorly fitted or top-dose-only effect; inactive = no such curve, though single readings can be large or run the other way; also: potency is read from the fitted curve at half-maximal effect; % is scaled to controls: 0 for no effect and ±100 for the full control effect; nearly all actives have a fitted effect of over 50% in size
#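 Fission yeast RE007 carrying one integrated HIV-1 vpr copy, seeded at OD 0.01 in PMG+AL medium with 23 nL pinned compound. Grown 24 h at 30 degrees; viability read by BacTiter-Glo luminescence after 5 min.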
# LmPK inhibitor – inhibitors of Leishmania mexicana pyruvate kinase; purified LmPK, Kinase-Glo ATP luminescence, 1 h; Potency, µM (series often up to 57.5 µM), for inactives: at the highest dose activity change, negative = inhibition, most hits filed as inhibitors; actives 0.37% (n = 290,000); also: potency is read from the fitted curve at half-maximal effect; % is scaled to controls: 0 for no effect and ±100 for the full control effect
#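 qHTS format; LmPK 0.1 nM; substrates PEP 0.5 mM and ADP 0.1 mM. One-hour room-temperature incubation, then coupled luciferase luminescence; 0.5 nM enzyme wells mark activation.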
# Tb PYK inh – blocks Trypanosoma brucei pyruvate kinase; Q57TT1; Potency, µM (titrated, usually from 76.8 µM), for inactives: at the highest dose activity, negative = inhibition, most hits filed as inhibitors; actives 0.12% (n = 410,000); TbPYK enzyme, Kinase-Glo Plus ATP luminescence, 45 min; AID 624173; also: potency is read from the fitted curve at half-maximal effect; % is scaled to controls: 0 for no effect and ±100 for the full control effect; nearly all actives have a fitted effect of over 50% in size
#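 Enzyme and substrate buffer are dispensed first and compound is pin-transferred. ADP at 130 uM final then starts the reaction, which runs 45 min at room temperature. Detection reagent is added for 10 min before luminescence is imaged.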
# Shiga toxin inh – inhibitors of Shiga toxin in Vero cells; Vero cells, Shiga toxin protein synthesis inhibition reporter; inhibition, % at 38.7 µM; actives 9.2% (n = 290,000); AID 2315; in the data active = inhibition mostly above about 28%, no sharp cut-off; inactive = mostly below about 43%; also: 0% is about no effect
# Cycloheximide cs – affects cycloheximide protein synthesis inhibition readout, counter-screen | cell reporter, cycloheximide protein synthesis inhibition counterscreen | max response, % | actives 12% (n = 300,000); in the data active = max response mostly above about 13%, no sharp cut-off; inactive = mostly below about 14%; also: read at 38.3 µM for the half of the compounds with a filed dose; 0% is about no effect
# * hit, by the source's call; u = inconclusive; x = no result shown; + = active, no number. This excerpt belongs to a sample that is enriched for hits. Unless noted, calls follow the shape of the dose curve; as a rule, active = well fitted curve in the direction sought with a large enough effect; inconclusive = small, poorly fitted or top-dose-only effect, or another doubt; inactive = no such curve, though single readings can be large; an effect the other way counts as inactive or inconclusive.
SMILES,FBPA Giardia inh,RE007 growth inh,LmPK inhibitor,Tb PYK inh,Shiga toxin inh,Cycloheximide cs
O=C(CSc1nc2c([nH]c3ccccc32)c(=O)n1-c1ccc(F)cc1)NCC1CCCO1 (stereo not given),x,x,x,3%,x,x
O=C(CN1CCCCC1)Nc1nc(-c2ccccc2)cs1,3%,-6%,1%,-1%,35*,35*
O=C(CN1CCC(c2nc3ccccc3s2)CC1)N1CCCCC1,7%,-2%,1%,-2%,33,16
COc1ccc(-c2noc(COc3ccc4c(c3)OCO4)n2)cc1OC,1%,-13%,1%,-17%,2,9
O=C(COC(=O)c1cccc(S(=O)(=O)NCc2ccccc2)c1)c1ccccc1,3%,14%,2%,-6%,57*,19*
Cc1ccc(S(=O)(=O)NNC(=S)Nc2ccccc2)cc1,u,26%,4%,-5%,23,23*
CNS(=O)(=O)c1cccc(C(=O)OCC(=O)Nc2sc3c(c2C#N)CCCCC3)c1,1%,7%,1%,-3%,44*,26*
Cc1cc(C)cc(NC(=O)CSc2nc3ncccc3[nH]2)c1,x,x,x,5%,x,x
COc1ccc2c(c1)O[C@@H](c1ccc3c(c1)OCO3)[C@H](OC(=O)NCc1ccc3c(c1)OCO3)C2=O,-3%,x,x,x,x,x
Cc1ccc(NC(=O)N2CCN(C)CC2)cc1NC(=O)N1CCN(C)CC1,0%,-6%,0%,-15%,49,12*
O=C(/C=C/c1c(F)cccc1Cl)Nc1ncccn1,-5%,9%,-19%,-14%,61*,57*
C[C@@H]1CCN(C(=O)CC#N)C[C@@H]1N(C)c1ncnc2[nH]ccc12,x,x,x,0%,x,x
CCN(CC)S(=O)(=O)c1ccc(N=N/C(C(C)=O)=C(/C)O)cc1,-3%,10%,-2%,-2%,-7,2
CN1/C(=C\C=C2/C(=O)Oc3ccccc3C2=O)C(C)(C)c2ccccc21,29%,0%,-7%,-2%,40*,39*
O=C(Nc1nc(-c2ccccc2)cs1)c1cccc([N+](=O)[O-])c1,x,6%,-3%,1%,100*,50*
C=CCN1N=C(/C=C/c2ccc(C)cc2)CCC1=O,0%,29%,-3%,8%,92*,35*
CCC1=C(OC(=O)N(CC)CC)N2C(=O)OC(=NCCOC)[C@]2(C)[C@H]2C1=CC[C@H]1C(=O)N(CC)C(=O)[C@H]12,0%,x,x,x,x,x
Cc1ccc(NC(=O)CC2SC(=O)N(c3ccccc3)C2=O)cc1 (stereo not given),u,-27%,2%,-14%,51*,27*
COc1cccc(Cn2cc(C)cc(NC(=O)NCc3ccccc3)c2=O)c1,-2%,0%,6%,-2%,x,15*
CC(=O)Nc1ccc2c(c1)ncn2C,-3%,12%,-3%,-6%,-4,-2
Oc1[nH]c2ccccc2c1N=Nc1ccc(C(F)(F)F)cn1,0%,-16%,7%,1%,17,18*
COc1ccc(S(=O)(=O)N(C)CC(=O)NCc2cccnc2)cc1,-3%,2%,-1%,3%,75*,10
Cc1cc(NC(=O)c2cc(C3CC3)on2)no1,5%,8%,-1%,-8%,73*,40*
C=C1SC(=Nc2ccccc2Cl)N(C(=O)c2sc3ccccc3c2Cl)C1(C)C,3%,5%,13%,7%,99*,50*
Cc1ccc(C(=O)Nc2sc3c(c2C#N)CCCCC3)cc1C,-15%,-4%,8%,-2%,43*,24*
SMILES,FBPA Giardia inh,RE007 growth inh,LmPK inhibitor,Tb PYK inh,Shiga toxin inh,Cycloheximide cs
Nc1nc(-c2ccccc2)cs1,-1%,-21%,4%,3%,35*,29*
Cc1ccc(NC(=O)Cn2c(=O)n(Cc3nc(C)no3)c(=O)c3cc4c(cc32)OCO4)cc1,x,x,x,3%,x,x
Fc1ccc(-c2noc3ncnc(NCCc4ccccc4)c23)cc1,x,x,x,-4%,x,x
COc1ccc(Cl)cc1NC(=S)NNC(=O)c1cccnc1,13%,-12%,-2%,-10%,-8,-1
COc1cccc(NC(=O)Nc2nc(-c3ccc(OC)c(OC)c3)cs2)c1,-3%,1%,9%,3%,67*,22*
CCN(CC(=O)Nc1ccc2c(c1)OCCO2)C(=O)/C=C/c1cc(Br)ccc1OC,x,15%,x,-11%,x,x
COc1ccc(NC(=S)N(C)CC2COc3ccccc3O2)cc1 (stereo not given),-3%,-9%,-2%,1%,73*,24*
CC1CCN(c2ccc(-c3ccc(NC(=O)C(F)(F)F)cc3)nn2)CC1,9%,0%,-7%,-2%,41*,36*
